Source: article PMC7819943, “Rice protein-binding microarrays: a tool to detect cis-acting elements near promoter regions in rice”
In all, about 35,000 sequences were measured (“fluorescence intensity (a.u.)”: median about 10,000, highest 2% from about 52,000 on). The full list was thinned out, with the highest values kept by preference.

Each sequence was assayed against T1, OsWOX13 (Oryza sativa, UniProt Q5QMM3 1-267) (assay: protein-binding microarray (RPBM); PBS, 2% BSA, 51.3 ng/ul salmon testes DNA, 50 uM zinc acetate, 200 nM TF, 25 C, 1 h; high values mean tight binding). Conditions: protein: recombinant; tags: N-terminal polyhistidine and DsRed monomer fusion (pET32a); label: CyDye5-dUTP incorporated in the synthesized complementary strand; 3' TTTTT single-stranded linker to array surface; dsDNA, one strand shown.
T1 sequence: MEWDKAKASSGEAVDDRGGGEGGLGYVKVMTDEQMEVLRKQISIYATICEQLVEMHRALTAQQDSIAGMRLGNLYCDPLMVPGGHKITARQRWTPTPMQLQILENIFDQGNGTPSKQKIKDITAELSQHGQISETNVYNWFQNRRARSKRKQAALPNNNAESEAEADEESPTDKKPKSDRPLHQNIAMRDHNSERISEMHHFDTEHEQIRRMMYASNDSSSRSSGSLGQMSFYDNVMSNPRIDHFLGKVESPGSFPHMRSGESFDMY
Outline: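 In PBS with 2% BSA, salmon testes DNA and 50 µM zinc acetate, 200 nM protein was incubated on a custom Agilent array at 25 °C for 1 h and then washed off. The array had been made double-stranded by primer extension with Cy5-dUTP and blocked with 2% BSA. The proteins were transcription factors fused N-terminally to polyhistidine and DsRed, expressed in E. coli BL21-CodonPlus and purified on Ni–NTA. The binding signal is per-feature fluorescence intensity (arbitrary units) from an Axon 4000B scanner.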

Row | Sequence | binding signal
1 | TGGGTCATTTATTGATTATTGTATTATTGTTCCTTATATTCGGAGTCACCTAGTGCAG | 10300 fluorescence intensity (a.u.)
2 | TTAACAATATTTTAATGATTGCTCTTGTGCTTAGAAAATTCGGAGTCACCTAGTGCAG | 5300 fluorescence intensity (a.u.)
3 | TCTTGATTGGTTGTTTTGGTTTGTTTCTTATTTATGTTTGCGGAGTCACCTAGTGCAG | 54100 fluorescence intensity (a.u.)
4 | ACACTAAATTAATGTATGCAATGTCCATTGGTAAATAACTCGGAGTCACCTAGTGCAG | 14900 fluorescence intensity (a.u.)
5 | TAGTCAATTACTACTAGGTATGTGCTATTCATAACCATGACGGAGTCACCTAGTGCAG | 7320 fluorescence intensity (a.u.)
6 | GAAAATGTTCCATCTGATTATAAATTATTATATTTTGGGACGGAGTCACCTAGTGCAG | 4000 fluorescence intensity (a.u.)
7 | GTAGGATTGGATGGATATAGGAGCCTGCCTTGCCTTCCTCCGGAGTCACCTAGTGCAG | 6030 fluorescence intensity (a.u.)
8 | AGTAATTTTGGTACAATTAATAAATAAATCTGATACCTCACGGAGTCACCTAGTGCAG | 21200 fluorescence intensity (a.u.)
9 | TATGATTTGTCTACGTTACAAACATAAACCTTTTCTTCTCCGGAGTCACCTAGTGCAG | 11400 fluorescence intensity (a.u.)
10 | CCTTAATTAACTAACATTCAGTCAGTTAGTCACCGGATAGCGGAGTCACCTAGTGCAG | 52600 fluorescence intensity (a.u.)
11 | TTTGTTGCTTTACTTGGGAGATTGATCGCTAAACGAGTCACGGAGTCACCTAGTGCAG | 3150 fluorescence intensity (a.u.)
12 | TTGTATAAATGAGCTATCAGATTGGCTATAGATAAATTGGCGGAGTCACCTAGTGCAG | 12000 fluorescence intensity (a.u.)
13 | TTGCTAATGATGAATTAATTAGGCTTAATAAATTCGTCTCCGGAGTCACCTAGTGCAG | 28300 fluorescence intensity (a.u.)
14 | AGTAGATTTTGACATGCTGTGTGTTAACAATGGGAGTAGACGGAGTCACCTAGTGCAG | 3550 fluorescence intensity (a.u.)
15 | GCAAATTGATAATTGAAACAGAATTCAGTCGTTTGTACAGCGGAGTCACCTAGTGCAG | 62700 fluorescence intensity (a.u.)
16 | AAATAACAAATTTGACTGTGAATATACGTATACTAGTTAGCGGAGTCACCTAGTGCAG | 19300 fluorescence intensity (a.u.)
17 | TAAAACTTATTTCTTGATAGATCAATCCCAGATTACAATGCGGAGTCACCTAGTGCAG | 8210 fluorescence intensity (a.u.)
18 | ATGATTGATGTCTTTTATTTTCTTTGTACTAAGGAGCTTGCGGAGTCACCTAGTGCAG | 62700 fluorescence intensity (a.u.)
19 | CAAATTCCAATCATCTCCAAAACCACTTCGCAAATAAATTCGGAGTCACCTAGTGCAG | 17900 fluorescence intensity (a.u.)
20 | CGCCCACTGAATTAATCAATCAGTAAAGCTGCCACCGTGCCGGAGTCACCTAGTGCAG | 39100 fluorescence intensity (a.u.)
21 | CTTGATTGTTCTTTCTTGCTCAAATGCCGGCCTGTGTTGGCGGAGTCACCTAGTGCAG | 53200 fluorescence intensity (a.u.)

Row | Sequence | binding signal
22 | AAATTGTATTCCTAATTGGACTCTCTTTTCCTTTTCTAATCGGAGTCACCTAGTGCAG | 3430 fluorescence intensity (a.u.)
23 | CTGATGTGATTACGTCTATCCAGTATAATCCCTCTGGTTTCGGAGTCACCTAGTGCAG | 31700 fluorescence intensity (a.u.)
24 | ACATTAACAAACTCTATCTTAACATTTAGATGCAAGAGCCCGGAGTCACCTAGTGCAG | 3790 fluorescence intensity (a.u.)
25 | GGAGTTGATTGATGGACCTAGAATTGGTTGAGATCCTCAGCGGAGTCACCTAGTGCAG | 63700 fluorescence intensity (a.u.)
26 | ACCATCATCAATTGATAGTTCTTGTTTCTCTAGTAGTAAGCGGAGTCACCTAGTGCAG | 9360 fluorescence intensity (a.u.)
27 | TGGGCAGCAGCTTGATTTGATTGCTTCATTTATCAAGTTGCGGAGTCACCTAGTGCAG | 13600 fluorescence intensity (a.u.)
28 | ATGTGTATGATGTGTTTGTTTATGTGTGGACTTTATAATACGGAGTCACCTAGTGCAG | 3210 fluorescence intensity (a.u.)
29 | CCCAAATTAATCATCATGTAATAGAATGATATATTCATTGCGGAGTCACCTAGTGCAG | 49200 fluorescence intensity (a.u.)
30 | GAATGGTCCAACAAGGAGACTGAGGAATGGTCAACACATTCGGAGTCACCTAGTGCAG | 59700 fluorescence intensity (a.u.)
31 | ACTAGTTAATCACGATTGATGGAAGCGGTTGATTGAATGACGGAGTCACCTAGTGCAG | 51400 fluorescence intensity (a.u.)
32 | TGAGTAAATGTGTTGTTGTTAATTGCTATATGTACAGTTGCGGAGTCACCTAGTGCAG | 5280 fluorescence intensity (a.u.)
33 | GTGCAAGGATAATTGGTGATTATATTAGTGTATATTTAAGCGGAGTCACCTAGTGCAG | 18200 fluorescence intensity (a.u.)
34 | ATGTGGCCGATAATTGCTTTGCATGCTGATGGATGTGGCTCGGAGTCACCTAGTGCAG | 4180 fluorescence intensity (a.u.)
35 | AACATTGATTAATATTGGTCAAAATATTTTCAACTCTAAACGGAGTCACCTAGTGCAG | 19200 fluorescence intensity (a.u.)
36 | TTAAAATTATGTTTGAAAATTTAAATTTTAGACGCGGCTTCGGAGTCACCTAGTGCAG | 14900 fluorescence intensity (a.u.)
37 | ATATAAATTTGGAACAAATTCAACATCATGTTATCCTAGGCGGAGTCACCTAGTGCAG | 4060 fluorescence intensity (a.u.)
38 | TACGCCTGATTGGATCCCCACCCCTATCTCCACTGACTGTCGGAGTCACCTAGTGCAG | 34100 fluorescence intensity (a.u.)
39 | CTTAATTAGCTCTAGCGAGCTAGCTAGCTTGCTCTGTCTTCGGAGTCACCTAGTGCAG | 24200 fluorescence intensity (a.u.)
40 | ATATAATTAATTAAAATATTAATTATTATTTGTAAAATGGCGGAGTCACCTAGTGCAG | 65500 fluorescence intensity (a.u.)
41 | TAGTTTGTGATTGATTTGTCGACATCTGGAGGCGTCATGCCGGAGTCACCTAGTGCAG | 58400 fluorescence intensity (a.u.)
42 | TCCTTGATTTCTCCCCTCTCTCTGTCATTTCTCTCTTCCTCGGAGTCACCTAGTGCAG | 13500 fluorescence intensity (a.u.)

Row | Sequence | binding signal
43 | AAAATATCAATTGGCCATAATCATTGTAAGCACTATACAGCGGAGTCACCTAGTGCAG | 7780 fluorescence intensity (a.u.)
44 | CACGAAATTAATTTAGCTCTACATCCGTTCTGTTTATGAACGGAGTCACCTAGTGCAG | 8960 fluorescence intensity (a.u.)
45 | GATTAATTAGGCTTCATAAATTCGTCTCGCAGTTTACAGGCGGAGTCACCTAGTGCAG | 30800 fluorescence intensity (a.u.)
46 | TAACTAATTAGTTAACTAATCGTCAATGTCACTAGCTTCTCGGAGTCACCTAGTGCAG | 45100 fluorescence intensity (a.u.)
47 | TCTTTGATTGGTGGCGGTGTTGAATTGAATTGAATTGATCCGGAGTCACCTAGTGCAG | 46300 fluorescence intensity (a.u.)
48 | AAGATAATGATGTAGACACGCAATCTGCGCGGGCCCACCACGGAGTCACCTAGTGCAG | 6040 fluorescence intensity (a.u.)
49 | GGTTAATTTGACATAAACAGCGTCAGAAATGTAGTTCATGCGGAGTCACCTAGTGCAG | 57900 fluorescence intensity (a.u.)
50 | ACACTAATTAGGGAGATAATCTCTCTTGTGGTGTTTGTGTCGGAGTCACCTAGTGCAG | 52300 fluorescence intensity (a.u.)
51 | AATAATGAATTTAAAATAAAATAAAACTGCATGCAAGCGACGGAGTCACCTAGTGCAG | 5650 fluorescence intensity (a.u.)
52 | ATATAATTACAATACAATCGTAGTGTAATTACACTGTAACCGGAGTCACCTAGTGCAG | 14800 fluorescence intensity (a.u.)
53 | TTAACAATTGAAAGATCATCTCATTGGTTAATTTATTTGGCGGAGTCACCTAGTGCAG | 6220 fluorescence intensity (a.u.)
54 | TTCATTAATTGATTATTACTAGTAGGGATGGTTGGTTCAACGGAGTCACCTAGTGCAG | 30700 fluorescence intensity (a.u.)
55 | GATTAGGTTAATTGAGATCTGCCTTGCTCTGCTCTGCTCGCGGAGTCACCTAGTGCAG | 21500 fluorescence intensity (a.u.)
56 | CGTAAACATCTGATGAGTACCTCACATGTTGAACATCTCCCGGAGTCACCTAGTGCAG | 3900 fluorescence intensity (a.u.)
57 | AATTAATTAATTAGTCTGTTCTTATTGCTTAGTGTACTACCGGAGTCACCTAGTGCAG | 53600 fluorescence intensity (a.u.)
58 | ATCTATAATTAGATTGATATGATTATCTTGTGTACAACAACGGAGTCACCTAGTGCAG | 37800 fluorescence intensity (a.u.)
59 | GACAGATTAATTAAAGAATCATCATTACTGCGATGCGACCCGGAGTCACCTAGTGCAG | 16600 fluorescence intensity (a.u.)
60 | CGTAAATTTTCAATAAAATTTTAGTGAAATCAGGAATATGCGGAGTCACCTAGTGCAG | 17500 fluorescence intensity (a.u.)
61 | ACTTTAATTAGTCGTGATCAATCAATCAATCTGAATCTGTCGGAGTCACCTAGTGCAG | 65100 fluorescence intensity (a.u.)
